Measured values as given in PubChem BioAssay.
Values without a mark were called inactive. This is one part of the list. Calls of active or inactive are those of the source. Rule as the data show it, unless noted: active = inhibition above about 28%; inactive = the rest.

Assays:
[1] = StAR promoter reporter inhibitors, counter-screen for LRH-1 inverse agonist project, cell-based, luminescence, high throughput (AID 651611); conditions: StAR promoter luciferase reporter counterscreen, at 3.6 µM, stronger effect = higher value
[2] = biological target: Nuclear receptor subfamily 5 group A member 2 (Homo sapiens) (UniProt O00482); assay: LRH-1 (NR5A2) inverse agonists, retest, confirmation, cell-based, luminescence (AID 651613; in the data active = inhibition above about 42%;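 also: HEK293T cells co-transfected with LRH-1 and StAR promoter luciferase reporter; 0% = vehicle wells and 100% = parental cells lacking receptor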); conditions: cell-based LRH-1 luciferase reporter, inverse agonism; at 3.6 µM; stronger effect = higher value
[3] = biological target: Steroidogenic factor 1 (Homo sapiens) (UniProt Q13285); assay: SF1 (NR5A1) inverse agonists, counter-screen for LRH-1 inverse agonist project, cell-based, luminescence, high throughput (AID 651614; in the data active = inhibition above about 44%;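 also: cells cotransfected with StAR promoter reporter and SF1 expression vector; 0% = vehicle on cells with receptor and 100% = vehicle on cells lacking receptor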); conditions: cell-based SF1 luciferase reporter, at 3.6 µM, stronger effect = higher value
[4] = VP16 transactivation reporter inhibitors, counter-screen for LRH-1 inverse agonist project, cell-based, luminescence, high throughput (AID 651615; in the data active = inhibition above about 33%); conditions: Gal4-VP16 luciferase reporter cells, at 3.6 µM, stronger effect = higher value
[5] = biological target: Photoreceptor-specific nuclear receptor (Homo sapiens) (UniProt Q9Y5X4); assay: NR2E3 agonist confirmation in cells, cell-based, luminescence, CHO-S two-hybrid (AID 624378;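 active = average inhibition above a cutoff equal to the mean inhibition of all tested compounds plus one SD, cut at about 70% in these data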;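 also: 0% = DMSO in NR2E3 cells and 100% = DMSO in cells lacking NR2E3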); conditions: CHO-S mammalian two-hybrid NR2E3-NCOR, luciferase luminescence; at 3.98 µM; stronger effect = higher value
[6] = GAL4-VP16 reporter modulators, confirmation, counter-screen for NR2E3 agonist project, cell-based, luminescence, CHO-S, high throughput (AID 624379;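 active = mean inhibition above a cutoff equal to the average over all tested compounds plus one standard deviation, cut at about 70% in these data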;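 also: luciferase from a UAS reporter driven by GAL4-VP16 transactivation; 0% = DMSO with VP16-transfected cells and 100% = DMSO with cells lacking VP16; higher means less reporter light so more repression of VP16 activity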); conditions: CHO-S GAL4-VP16 luciferase reporter, at 3.98 µM, stronger effect = higher value
[7] = Gal4-VP16 luciferase reporter inhibitors, counter-screen for COUP-TFII antagonist project, cell-based, luminescence, HEK293 (AID 687007; in the data active = inhibition above about 13%); conditions: at 8.5 µM, stronger effect = higher value
[8] = biological target: COUP transcription factor 2 (Homo sapiens) (UniProt P24468); assay: NR2F2 transcriptional activity inhibitors, confirmation, cell-based, luciferase reporter, HEK293, triplicate (AID 687008;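 active = mean inhibition over three repeats above a set limit taken from the earlier primary screen, cut at about 38% in these data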;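 also: 100% = cells given the luciferase reporter alone without the COUP-TF2 vector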); conditions: HEK293 NGFI-A luciferase reporter, luminescence; at 8.5 µM; stronger effect = higher value
COUP transcription factor 2 (Homo sapiens), sequence (P24468 whole entry, looked up): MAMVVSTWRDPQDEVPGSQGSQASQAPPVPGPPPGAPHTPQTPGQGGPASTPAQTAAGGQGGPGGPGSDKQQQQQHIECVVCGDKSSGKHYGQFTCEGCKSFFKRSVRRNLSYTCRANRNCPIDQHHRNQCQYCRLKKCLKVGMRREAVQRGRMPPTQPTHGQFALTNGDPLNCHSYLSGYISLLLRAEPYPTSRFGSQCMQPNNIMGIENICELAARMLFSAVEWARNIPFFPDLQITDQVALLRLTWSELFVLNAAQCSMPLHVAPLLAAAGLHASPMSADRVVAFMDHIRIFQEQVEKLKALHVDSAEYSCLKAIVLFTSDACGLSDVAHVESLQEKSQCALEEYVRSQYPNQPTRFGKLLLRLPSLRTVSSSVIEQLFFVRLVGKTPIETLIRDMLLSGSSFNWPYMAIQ

Nuclear receptor subfamily 5 group A member 2 (Homo sapiens), sequence (O00482 whole entry, looked up): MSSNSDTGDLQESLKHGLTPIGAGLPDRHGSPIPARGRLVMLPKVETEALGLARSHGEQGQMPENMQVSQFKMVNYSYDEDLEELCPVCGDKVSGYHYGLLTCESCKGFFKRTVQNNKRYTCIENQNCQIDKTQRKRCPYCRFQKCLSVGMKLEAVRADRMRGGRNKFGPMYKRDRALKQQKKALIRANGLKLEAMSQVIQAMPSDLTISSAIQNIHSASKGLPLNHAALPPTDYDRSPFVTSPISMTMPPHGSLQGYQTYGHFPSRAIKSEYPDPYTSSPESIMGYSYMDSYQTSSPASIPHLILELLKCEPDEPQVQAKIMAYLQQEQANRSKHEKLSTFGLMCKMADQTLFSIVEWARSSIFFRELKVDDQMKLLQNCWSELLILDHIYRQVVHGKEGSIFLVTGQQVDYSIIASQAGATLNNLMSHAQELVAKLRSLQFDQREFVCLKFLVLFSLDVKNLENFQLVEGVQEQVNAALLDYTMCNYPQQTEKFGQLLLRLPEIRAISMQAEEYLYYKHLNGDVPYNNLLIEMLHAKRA
Steroidogenic factor 1 (Homo sapiens), sequence (Q13285 whole entry, looked up, the tested form may be a part): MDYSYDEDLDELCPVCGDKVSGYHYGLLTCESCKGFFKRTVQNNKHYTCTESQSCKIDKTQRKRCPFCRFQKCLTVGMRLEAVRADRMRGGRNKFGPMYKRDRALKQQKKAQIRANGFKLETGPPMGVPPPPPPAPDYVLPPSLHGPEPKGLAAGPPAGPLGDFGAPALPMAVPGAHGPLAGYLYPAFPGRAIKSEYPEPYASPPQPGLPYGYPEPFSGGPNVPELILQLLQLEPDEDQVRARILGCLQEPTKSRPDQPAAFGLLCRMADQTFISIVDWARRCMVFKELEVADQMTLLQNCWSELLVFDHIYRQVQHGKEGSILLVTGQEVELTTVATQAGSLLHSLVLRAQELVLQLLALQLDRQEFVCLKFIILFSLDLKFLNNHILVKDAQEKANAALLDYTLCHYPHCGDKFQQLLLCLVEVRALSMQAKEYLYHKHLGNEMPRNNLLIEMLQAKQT
Photoreceptor-specific nuclear receptor (Homo sapiens), sequence (Q9Y5X4 whole entry, looked up, the tested form may be a part): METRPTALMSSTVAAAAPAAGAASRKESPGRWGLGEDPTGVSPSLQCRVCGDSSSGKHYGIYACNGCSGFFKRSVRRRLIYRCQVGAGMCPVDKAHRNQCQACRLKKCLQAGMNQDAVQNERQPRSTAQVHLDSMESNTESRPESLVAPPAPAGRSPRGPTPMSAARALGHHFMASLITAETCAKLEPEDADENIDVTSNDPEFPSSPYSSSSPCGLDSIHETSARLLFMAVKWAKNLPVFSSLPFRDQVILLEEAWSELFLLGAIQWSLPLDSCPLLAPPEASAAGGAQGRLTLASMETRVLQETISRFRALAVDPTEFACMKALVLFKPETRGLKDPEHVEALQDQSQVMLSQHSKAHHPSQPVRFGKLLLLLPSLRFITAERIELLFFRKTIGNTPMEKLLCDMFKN

Cn1c(CN2CCN(c3ccc(Cl)cc3)CC2)nc2ccccc21
inhibition [1]: 5.45%
inhibition [2]: 32.9%
inhibition [3]: 52.9% (active)
inhibition [4]: -6.14%

O=S(=O)(c1ccc(-c2csc(Nc3ccc(F)cc3)n2)cc1)N1CCCC1
inhibition [1]: 15.5%
inhibition [2]: 66.7% (active)
inhibition [3]: 56.4% (active)
inhibition [4]: 35.4% (active)

COc1ccc(NS(=O)(=O)c2ccc(OCC(=O)N3CCOCC3)cc2)cc1Cl
inhibition [1]: -8.5%
inhibition [2]: 35.7%
inhibition [3]: 34.3%
inhibition [4]: 6.15%

Cc1cc2oc(=O)cc(-c3ccccc3)c2c(C)c1-c1ccc(CO)cc1
inhibition [1]: 10.8%
inhibition [2]: 71.5% (active)
inhibition [3]: 63.6% (active)
inhibition [4]: 16.8%

COC(=O)c1ccc(NC(=O)CN2C(=O)CNC2=O)cc1
inhibition [1]: 11.5%
inhibition [2]: 62.9% (active)
inhibition [3]: 50.9% (active)
inhibition [4]: -6.93%

CC1CC(=Cc2ccc(N)cc2)C(=O)O1 (centres undefined)
inhibition [1]: -13.5%
inhibition [2]: 41.8% (active)
inhibition [3]: 47.7% (active)
inhibition [4]: -23.5%

CN(C)c1ccc(CNc2ncnc3sccc23)cc1
inhibition [1]: 2.38%
inhibition [2]: 71% (active)
inhibition [3]: 47.9% (active)
inhibition [4]: 42.5% (active)

CCN(CC)S(=O)(=O)c1ccc(N(C)Cc2ccc(C(F)(F)F)cc2)nc1
inhibition [5]: 34.6%
inhibition [6]: 41.8%
inhibition [7]: -6.6%
inhibition [8]: 22.6%

CC(=O)C1=C(c2ccc(Br)cc2)C(=O)c2ccccc2C1=O
inhibition [1]: 74.3% (active)
inhibition [2]: 101% (active)
inhibition [3]: 78.1% (active)
inhibition [4]: 92% (active)

O=[N+]([O-])c1cccc(-c2ccc3nnc(SCc4cccnc4)n3n2)c1
inhibition [1]: 3.6%
inhibition [2]: 62.1% (active)
inhibition [3]: 62% (active)
inhibition [4]: 19.4%

Cc1cccc(NC(=O)CSc2nnc([C@@H]3CCCN3C(=O)OC(C)(C)C)o2)c1C
inhibition [1]: 33.4% (active)
inhibition [2]: 66.2% (active)
inhibition [3]: 73.5% (active)
inhibition [4]: -39.9%

Cc1cc(N2CCN(C(=O)c3ccco3)CC2)n2nc(-c3cccc(F)c3)cc2n1
inhibition [1]: 14.2%
inhibition [2]: 54.6% (active)
inhibition [3]: 60.6% (active)
inhibition [4]: -10.7%

O=C(Nc1ccc(C(=O)N2CCOCC2)cc1)c1cccc([N+](=O)[O-])c1
inhibition [1]: 1.39%
inhibition [2]: 48.4% (active)
inhibition [3]: 41.9%
inhibition [4]: -0.69%

COc1cccc(-c2nc(NCC3CCCO3)c3ccccc3n2)c1O (centres undefined)
inhibition [1]: 31.9% (active)
inhibition [2]: 64.7% (active)
inhibition [3]: 59.1% (active)
inhibition [4]: -15.4%

Cc1nnc(SCC(=O)Nc2ccc(Br)cc2)n(N)c1=O
inhibition [1]: 6.5%
inhibition [2]: 44.3% (active)
inhibition [3]: 32.1%
inhibition [4]: -5.1%

OCCCNc1ncnc2oc(-c3ccccc3)c(-c3ccccc3)c12
inhibition [1]: 9.63%
inhibition [2]: 35.1%
inhibition [3]: 27.6%
inhibition [4]: 13.3%

O=C(NCc1cccnc1)c1ccc([N+](=O)[O-])o1
inhibition [1]: 16.3%
inhibition [2]: 62.7% (active)
inhibition [3]: 63.4% (active)
inhibition [4]: -3.23%

Cc1ccc(CNC(=O)CN2C(=O)NC3(CCCC3)C2=O)cc1
inhibition [1]: 5.83%
inhibition [2]: 33.5%
inhibition [3]: 43.7% (active)
inhibition [4]: 0.14%

NC(=O)c1ccc(NC(=O)COC(=O)C2COc3ccccc3O2)cc1 (centres undefined)
inhibition [1]: 21.9%
inhibition [2]: 52.4% (active)
inhibition [3]: 56.7% (active)
inhibition [4]: -20.5%

O=C(COc1ccc2ccc(=O)oc2c1)Nc1ccc(N2CCOCC2)cc1
inhibition [1]: 13.3%
inhibition [2]: 57.3% (active)
inhibition [3]: 45.5% (active)
inhibition [4]: -5.4%

COC(=O)c1c(NC(=O)c2ccco2)sc2c1CCN(C(C)=O)C2
inhibition [1]: 20%
inhibition [2]: 54.4% (active)
inhibition [3]: 44.7% (active)
inhibition [4]: -41%

CC(=O)N[C@@H](Cc1c[nH]c2ccccc12)C(=O)OCC(=O)Nc1ccc2c(c1)OCO2
inhibition [1]: -1.82%
inhibition [2]: 53.1% (active)
inhibition [3]: 56.8% (active)
inhibition [4]: -4.65%

O=C(CNc1cccc2ccccc12)N/N=C/c1ccc([N+](=O)[O-])o1
inhibition [1]: 27.6%
inhibition [2]: 56.1% (active)
inhibition [3]: 56% (active)
inhibition [4]: 39.9% (active)

O=C(C1=C[C@@H](C2CCCCC2)C[C@@H](OCc2ccc(CO)cc2)O1)N1CCN(Cc2ccc3c(c2)OCO3)CC1
inhibition [1]: 12%
inhibition [2]: 46.2% (active)
inhibition [3]: 40.6%
inhibition [4]: 4.7%

COc1cc(C(=O)NC2CCN(C)CC2)ccc1Nc1ncc2c(n1)N(CCc1ccccc1)CCC(=O)N2C
inhibition [1]: 63.2% (active)
inhibition [2]: 54.8% (active)
inhibition [3]: 47.4% (active)
inhibition [4]: -166%

CCC(C)n1c(SCC(=O)NCCc2ccc(S(N)(=O)=O)cc2)nc2ccsc2c1=O (centres undefined)
inhibition [1]: 10.6%
inhibition [2]: 48.7% (active)
inhibition [3]: 52.6% (active)
inhibition [4]: -3.41%
